# Data from PubChem BioAssay (Tox21).
# Records with an inconclusive call do not appear. A call without a number means that no potency is given here. Calls of active or inactive are those of the source. Unless noted, calls come from the whole dose curve; as a rule, active = well fitted curve in the direction sought with a large enough effect in the repeat runs; inconclusive = weak or mixed curves; inactive = no such curve, though single readings can be large; an effect the other way counts as inactive or inconclusive.
# Key:
# [1] = qHTS assay to identify small molecule antagonists of the vitamin D receptor (VDR) signaling pathway - cell viability counter screen (AID 743225); note: nearly all actives have a fitted effect of over 50% in size; note: potency is the fitted concentration of half-maximal effect
# Procedure, shortened: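 Luminescent cell viability (CellTiter-Glo) in VDR-bla HEK 293T cells after 16 h compound exposure at 37C in the presence of 3 nM final 1-alpha,25-dihydroxy vitamin D3.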
# [2] = qHTS assay to identify small molecule agonists of the NFkB signaling pathway - cell viability counter screen (AID 1159515; calls by dose curve; note: nearly all actives have a fitted effect of over 55% in size)
# Procedure, shortened: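 5 hr compound treatment of NFkB-bla ME-180 cells (2,000/well, seeded overnight beforehand), followed by reporter substrate for 1.5 hr. CellTiter-Glo added afterward; luminescence after 30 min RT.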
# [3] = qHTS assay to identify small molecule antagonists of the retinoid-related orphan receptor gamma (ROR-gamma) signaling pathway - cell viability counter screen (AID 1159520); note: nearly all actives have a fitted effect of over 50% in size
# Procedure, shortened: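 Cytotoxicity was read from cellular ATP (CellTiter-Glo luminescence) after 16 hr at 37 C with 1 uM doxycycline induction. The inducer was added 2 hr after compound transfer to Tet-on ROR gamma CHO cells.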
# [4] = qHTS assay to identify small molecule agonists of the AP-1 signaling pathway - cell viability counter screen (AID 1159525; calls by dose curve; note: nearly all actives have a fitted effect of over 55% in size)
# Procedure, shortened: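 Luminescent ATP readout (Cell Titer Glo, 30 min RT), normalised to DMSO and tetra n-octyl ammonium bromide controls. Cells were ME-180 AP-1-bla in 0.5% dialyzed FBS Opti-MEM, with a 5 h, 37 °C compound exposure.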
# [5] = qHTS assay to identify small molecule agonists of the AP-1 signaling pathway (AID 1159526; calls by dose curve)
# [6] = qHTS assay to identify small molecule antagonists of the retinoid acid receptor (RAR) signaling pathway - cell viability counter screen (AID 1159551); note: nearly all actives have a fitted effect of over 35% in size
# Procedure, shortened: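 Seed C3RL4 cells; next day add compound, then retinol to 1 uM final; incubate 6 h at 37 C; add CellTiter-Glo; read luminescence after 30 min at RT.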
# [7] = qHTS assay to identify small molecule antagonists of the retinoic acid receptor (RAR) signaling pathway (AID 1159552; note: nearly all actives have a fitted effect of over 50% in size)
# Procedure, shortened: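 Readout: luciferase luminescence, 30 min post-reagent at RT. Setup: C3RL4 RARE reporter cells, compounds plus retinol 1 uM final, 6 hr incubation at 37 C and 5% CO2.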
# [8] = qHTS assay to identify small molecule agonists of the retinoic acid receptor (RAR) signaling pathway (AID 1159553); settings: C3RL4 RARE luciferase reporter, agonist, 6 h; activation: at 73.3 µM (top of the series); note: potency is the fitted concentration of half-maximal effect
# Procedure, shortened: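 Activation of retinol signaling was monitored via a RARE luciferase reporter in C3RL4 cells. After 6 hr compound treatment at 37 C, detection reagent was added for 30 min at room temperature before luminescence reading.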
# [9] = qHTS assay to identify small molecule agonists of the vitamin D receptor (VDR) signaling pathway - cell viability counter screen (AID 743224); note: nearly all actives have a fitted effect of over 50% in size; note: potency is the fitted concentration of half-maximal effect
# Procedure, shortened: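 Here cell health was gauged by luminescent ATP detection (CellTiter-Glo, 30 min RT) in VDR-bla cells that had been incubated with test compounds for 16 h at 37C and 5% CO2.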
# [10] = qHTS assay to identify small molecule agonists of the endoplasmic reticulum stress response signaling pathway (AID 1159516; active = well fitted activation curve with a large enough effect in the signal ratio in the repeat runs, not every such curve was filed as active; the % refers to the signal ratio)
# Procedure, shortened: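 Reporter HeLa cells (ESRE-beta-lactamase) underwent 5 hr compound incubation at 37 C and 5% CO2 in quantitative HTS format. Detection followed 2 hr of FRET substrate loading at room temperature.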
# [11] = biological target: Retinoic acid receptor RXR-alpha (Homo sapiens) (UniProt P19793); test: qHTS assay to identify small molecule agonists of the RXR signaling pathway (AID 1159527; calls by dose curve; note: nearly all actives have a fitted effect of over 35% in size; note: potency is the fitted concentration of half-maximal effect)
# Retinoic acid receptor RXR-alpha (Homo sapiens), sequence (P19793 whole entry, looked up): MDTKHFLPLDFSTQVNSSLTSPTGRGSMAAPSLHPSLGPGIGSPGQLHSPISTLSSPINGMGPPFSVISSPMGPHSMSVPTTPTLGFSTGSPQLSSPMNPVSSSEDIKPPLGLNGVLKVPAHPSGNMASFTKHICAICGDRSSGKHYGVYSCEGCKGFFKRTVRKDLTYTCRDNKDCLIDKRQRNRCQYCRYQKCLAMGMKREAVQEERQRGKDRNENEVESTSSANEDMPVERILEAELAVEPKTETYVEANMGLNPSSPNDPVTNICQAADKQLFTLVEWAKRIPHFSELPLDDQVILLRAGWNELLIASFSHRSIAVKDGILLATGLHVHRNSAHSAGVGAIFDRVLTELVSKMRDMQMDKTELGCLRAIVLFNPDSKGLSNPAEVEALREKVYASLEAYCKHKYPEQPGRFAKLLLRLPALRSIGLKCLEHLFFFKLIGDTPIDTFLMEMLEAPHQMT
# Procedure, shortened: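 Beta-lactamase reporter assay, agonist format. Engineered HEK 293T line, charcoal-stripped FBS at 2%, overnight (16 hr) exposure, fluorescence at 460 and 530 nm after 405 nm excitation.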
# [12] = qHTS assay to identify small molecule agonists of the RXR signaling pathway - cell viability counter screen (AID 1159529)
# Procedure, shortened: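 Same-well viability check after the LiveBLAzer FRET read: CellTiter-Glo added, luminescence measured after 30 min at room temperature. Reporter HEK 293T cells had been treated with compounds for 16 hr following a 5 hr preincubation.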
# [13] = qHTS assay to identify small molecule agonists of the endoplasmic reticulum stress response signaling pathway - cell viability counter screen (AID 1159517; calls by dose curve)
# Procedure, shortened: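 Cells, HeLa ESRE-bla; density, 1,500/well; dosing, 5 hr at 37 C, 5% CO2; readout, CellTiter-Glo luminescence after 30 min RT.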
# [14] = biological target: Nuclear receptor ROR-gamma (Homo sapiens) (UniProt P51449); test: qHTS assay to identify small molecule antagonists of the retinoid-related orphan receptor gamma (ROR-gamma) signaling pathway (AID 1159521)
# Procedure, shortened: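 CHO cells expressing RORγ under a TET-on promoter, luciferase under RORE control. Dox 1 uM final, 16 h; compounds added 2 h prior. Luminescence decrease measured.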
# [15] = qHTS assay to identify small molecule antagonists of the estrogen related receptor (ERR) signaling pathway (AID 1224819)
# Procedure, shortened: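 qHTS in ERR cells, 2,000/well, 1536 format. Cpd (DMSO) added after 6 h settle, 18 h 37 C. One-Glo luminescence, 30 min RT.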
# [16] = test system: estrogen-related receptor alpha (ERRalpha) with PGC-1alpha coactivator, human; test: qHTS assay to identify small molecule antagonists of the estrogen related receptor signaling pathway with the pleiotropic PPARgamma coactivator (PGC) (AID 1224821; calls by dose curve)
# Procedure, shortened: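 Cells engineered for PGC/ERR signalling (line from NTP) were plated 6 h at 37 C/5% CO2, then exposed to DMSO-dissolved compound for 18 h at 37 C. Luciferase activity was read by One-Glo luminescence after 30 min at room temperature.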
# [17] = qHTS assay to identify small molecule antagonists of the estrogen related receptor signaling pathway with the pleiotropic PPARgamma coactivator (PGC) cell viability counter screen (AID 1224822;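 note: viability read after 17.5 h compound exposure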)
# Procedure, shortened: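 Compounds in DMSO, with positive and negative controls, were applied to PGC/ERR cells (2,000/well) and left 17.5 h at 37 C before CellTiter-Fluor detection.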
# [18] = qHTS assay to identify small molecule agonists of the estrogen related receptor (ERR) signaling pathway (AID 1224820)
# Procedure, shortened: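 ERR reporter cells (NTP line) plated 2,000/well, incubated 6 h at 37 C/5% CO2, then pinned with compounds in DMSO and held 18 h at 37 C. One-Glo added; luminescence read after 30 min at room temperature.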
# [19] = qHTS assay to identify small molecule agonists of the estrogen related receptor signaling pathway with the pleiotropic PPARgamma coactivator (PGC) (AID 1224823)
# Procedure, shortened: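 PGC/ERR reporter cells were seeded, rested 6 h at 37 C/5% CO2, then exposed to compounds in DMSO by pin transfer for 18 h at 37 C. Luciferase activity was read as luminescence after One-Glo reagent and 30 min at room temperature.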
structure (smiles),measurement,setting,value
Cc1cccc(N(C)C(=S)Oc2ccc3c(c2)CCC3)c1,Potency,[1],inactive
same,Potency,[2],inactive
same,Potency,[3],inactive
same,Potency,[4],inactive
same,Potency,[5],inactive
same,Potency,[6],inactive
same,Potency,[7],inactive
same,Potency,[8],inactive
CCCCN(CCN(CCCC)C(=O)N1CCOCC1)C(=O)N1CCOCC1,Potency,[9],33.5 µM (active)
same,Potency,[1],inactive
same,Potency,[10],inactive
same,Potency,[3],inactive
same,Potency,[4],inactive
same,Potency,[11],inactive
same,Potency,[12],inactive
same,Potency,[6],inactive
same,Potency,[7],inactive
Cc1cc(C)c(N)cc1C,Potency,[9],inactive
same,Potency,[10],inactive
same,Potency,[13],inactive
same,Potency,[3],inactive
same,Potency,[14],inactive
same,Potency,[4],inactive
same,Potency,[5],inactive
same,Potency,[11],inactive
same,Potency,[12],inactive
same,Potency,[6],inactive
same,Potency,[8],inactive
O=c1c(O)c(-c2ccc(O)cc2)oc2cc(O)cc(O)c12,Potency,[9],inactive
same,Potency,[1],inactive
same,Potency,[10],inactive
same,Potency,[3],inactive
same,Potency,[14],inactive
same,Potency,[4],inactive
same,Potency,[5],inactive
same,Potency,[11],inactive
same,Potency,[12],inactive
same,Potency,[7],inactive
same,Potency,[8],18.4 µM (active)
CC1CC(C)C(=O)C1=O (stereo not given),Potency,[9],inactive
same,Potency,[1],inactive
same,Potency,[2],inactive
same,Potency,[3],inactive
same,Potency,[4],inactive
same,Potency,[5],inactive
same,Potency,[12],inactive
same,Potency,[6],inactive
C=C(C)C(=O)OCCCCCCCCCCCCC,Potency,[1],inactive
same,Potency,[10],inactive
same,Potency,[3],inactive
same,Potency,[14],inactive
same,Potency,[4],inactive
same,Potency,[5],inactive
same,Potency,[11],inactive
same,Potency,[12],inactive
same,Potency,[6],inactive
same,Potency,[7],inactive
same,Potency,[8],inactive
Nc1cccc2c1CN(C1CCC(=O)NC1=O)C2=O (stereo not given),Potency,[9],inactive
same,Potency,[2],inactive
same,Potency,[13],inactive
same,Potency,[3],inactive
same,Potency,[14],inactive
same,Potency,[5],inactive
same,Potency,[11],inactive
same,Potency,[12],inactive
same,Potency,[6],inactive
same,Potency,[7],inactive
same,Potency,[8],inactive
CC(=O)OCC[N+](C)(C)C,Potency,[9],inactive
same,Potency,[10],inactive
same,Potency,[13],inactive
same,Potency,[3],inactive
same,Potency,[14],inactive
same,Potency,[4],inactive
same,Potency,[12],inactive
same,Potency,[6],inactive
same,Potency,[8],inactive
NC1[C@H]2CN(c3nc4c(cc3F)c(=O)c(C(=O)O)cn4-c3ccc(F)cc3F)C[C@@H]12 (stereo not given in full),Potency,[10],inactive
same,Potency,[3],inactive
same,Potency,[14],inactive
same,Potency,[5],inactive
same,Potency,[11],19 µM (active)
same,Potency,[12],inactive
same,Potency,[6],inactive
same,outcome,[15],inactive
same,outcome,[16],inactive
same,outcome,[17],inactive
CC[N+](CC)(CCNC(=O)C(=O)NCC[N+](CC)(CC)Cc1ccccc1Cl)Cc1ccccc1Cl,Potency,[9],inactive
same,Potency,[13],inactive
same,Potency,[3],inactive
same,Potency,[14],inactive
same,Potency,[4],inactive
same,Potency,[5],inactive
same,Potency,[11],inactive
same,Potency,[12],inactive
same,Potency,[6],inactive
same,Potency,[7],inactive
same,Potency,[8],inactive
Cc1c(C)c2c(c(C)c1OC(=O)CCC(=O)OCCO)CC[C@@](C)(CCC[C@H](C)CCC[C@H](C)CCCC(C)C)O2,Potency,[9],26.6 µM (active)
same,Potency,[1],26.8 µM (active)
same,Potency,[2],inactive
same,Potency,[3],inactive
same,Potency,[4],inactive
same,Potency,[12],inactive
Cc1cc2c(OCC(CNC(C)(C)C)OC(=O)c3ccccc3)cccc2[nH]1 (stereo not given),Potency,[9],inactive
same,Potency,[1],inactive
same,Potency,[10],inactive
same,Potency,[3],inactive
same,Potency,[4],inactive
same,Potency,[5],inactive
same,Potency,[11],inactive
same,Potency,[12],inactive
same,Potency,[6],inactive
same,Potency,[8],inactive
O=C(O)CCc1nc(-c2ccccc2)c(-c2ccccc2)o1,Potency,[9],inactive
same,Potency,[1],inactive
same,Potency,[2],inactive
same,Potency,[3],inactive
same,Potency,[14],inactive
same,Potency,[4],inactive
same,Potency,[5],inactive
same,Potency,[12],inactive
same,Potency,[6],inactive
same,Potency,[8],inactive
same,outcome,[15],inactive
same,outcome,[18],inactive
same,outcome,[16],inactive
same,outcome,[17],inactive
same,outcome,[19],inactive
O=C1c2ccccc2C(=O)N1CCc1noc(-c2ccc(CN3CCCCCC3)s2)n1,Potency,[1],inactive
same,Potency,[10],inactive
same,Potency,[13],inactive
same,Potency,[3],inactive
same,Potency,[4],inactive
same,Potency,[5],inactive
same,Potency,[12],inactive
same,Potency,[6],inactive
same,Potency,[7],inactive
same,Potency,[8],inactive
CCCCCC[C@@H](O)C/C=C\CCCCCCCC(=O)OCC(O)CO (stereo not given in full),Potency,[9],inactive
same,Potency,[1],inactive
same,Potency,[10],inactive
same,Potency,[3],inactive
same,Potency,[14],inactive
same,Potency,[11],49 µM (active)
same,Potency,[6],inactive
same,Potency,[8],inactive
Oc1cccc(O)c1O,Potency,[9],inactive
same,Potency,[2],inactive
same,Potency,[13],inactive
same,Potency,[14],inactive
same,Potency,[4],inactive
same,Potency,[7],inactive
same,activation,[8],3.27% (active)
